Results as given in PubChem BioAssay (NCATS).
Results filed as inconclusive are left out. Active and inactive are the calls of the source. Calls follow the shape of the dose curve; as a rule, active = well fitted activation curve with a large enough effect; inconclusive = small, poorly fitted or top-dose-only effect; inactive = no such curve, though single readings can be large or run the other way. Numbered stars: 1 amine (or outer) side, 2 acyl side, 3 side chain; on linkers, the order of the positions; unused ones are H or OH. Square brackets hold non-standard residues; d marks the D form. Peptide text beside a SMILES is read from it. ξ: configuration not given here. Ala(indol-2-yl) = N[C@@H](Cc1cc2ccccc2[nH]1)C(=O)O; X5 = O=C([C@@H](CC(O)CCl)O[*:1])[*:2]; aIle = CC[C@@H](C)[C@H](N)C(=O)O; ξLac(3-iPr) = CC(C)CC(O)C(=O)O; NMeV = CN[CH](C(=O)O)C(C)C; NMeA = CN[CH](C)C(=O)O; Aib = CC(C)(N)C(=O)O; βAla = NCCC(=O)O

Each molecule was assayed against Cellular tumor antigen p53 (Homo sapiens) (UniProt P04637) (assay: Primary qHTS for small molecule compounds that upregulate eGFP-tagged delta133p53alpha (in N-terminal) cells. (AID 2060322; also: nearly all actives have a fitted effect of over 75% in size;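 as to activation: cells pre-induced with doxycycline then dosed without doxycycline; series mostly up to about 56 µM; 0% = DMSO vehicle and 100% = reference activator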)). Settings: NCI-H358 eGFP-delta133p53alpha fluorescence, 24 h; activation: stronger effect = higher value.
Sequence of Cellular tumor antigen p53 (Homo sapiens) (P04637 whole entry, looked up): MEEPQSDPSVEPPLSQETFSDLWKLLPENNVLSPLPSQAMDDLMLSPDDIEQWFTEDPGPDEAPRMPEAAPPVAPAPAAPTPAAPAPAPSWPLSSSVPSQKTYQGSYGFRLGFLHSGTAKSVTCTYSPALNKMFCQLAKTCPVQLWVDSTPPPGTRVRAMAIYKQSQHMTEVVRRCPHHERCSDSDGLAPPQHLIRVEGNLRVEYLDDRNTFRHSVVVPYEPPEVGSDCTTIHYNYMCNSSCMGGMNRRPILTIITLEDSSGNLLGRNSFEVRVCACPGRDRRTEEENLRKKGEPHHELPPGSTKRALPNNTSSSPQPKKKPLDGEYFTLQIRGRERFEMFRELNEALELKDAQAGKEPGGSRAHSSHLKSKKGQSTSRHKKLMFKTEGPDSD
Method in brief: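 NCI-H358 cells pre-induced 24 h with 10 ng/ml doxycycline for eGFP-delta133p53alpha, plated dox-free and exposed 24 h at 37C to titrated compounds. Fixed, Hoechst-stained; gated GFP peak intensity by laser scanning cytometry, normalized to DMSO (0%) and 57.5 uM 5-azacytidine (100%).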
Potency is read from the fitted curve at half-maximal effect.

Row | SMILES | activation | Potency
1 | C/C=C(\C)C(=O)OC1CC2C(C)(C)OC(=O)CC(OC(C)=O)C2(C)C2CC(OC(=O)C(C)C)C3(C)C(c4ccoc4)CC4OC43C12C (centres undefined) | -19.8% (inactive) | –
2 | CCC(C)(OC(C)=O)C(=O)O[C@H]1[C@H](OC(C)=O)C[C@@H]2[C@@](C)([C@@H]3C[C@H]4C=CO[C@H]4O3)[C@H](C)C[C@H](OC(C)=O)[C@@]2(COC(C)=O)[C@@]12CO2 (some centres undefined) | -3.82% (inactive) | –
3 | C[C@@H]1CCC2[C@@H](C)C(=O)OC3O[C@@]4(C)CCC1[C@]32OO4 (some centres undefined) | 37.5% (inactive) | –
4 | CC1=CC2OC3CC(O)[C@](C)([C@@]2(C)C(O)C1=O)[C@]31CO1 (some centres undefined) | – | 21.3 µM (active)
5 | CC(=O)OC1CC(O)C(C)(C)C2CC(OC(C)=O)C3(C)C(CCC4(C)C(c5ccoc5)C(=O)C5OC543)C12C (centres undefined) | -13% (inactive) | –
6 | COc1c(C(C)C)cc2c(c1O)[C@@]1(C(=O)O)CCCC(C)(C)C1CC2 (some centres undefined) | -13% (inactive) | –
7 | CC(C)(NC(=O)[C@@H](N)Cc1ccc(O)cc1)C(=O)N[C@@H](Cc1cc2ccccc2[nH]1)C(=O)N[C@@H](Cc1ccccc1)C(=O)O (H-Y[Aib][Ala(indol-2-yl)]F-OH) | 7% (inactive) | –
8 | N#CC(O[C@@H]1O[C@H](CO)[C@@H](O)[C@H](O)[C@H]1O)c1ccccc1 (some centres undefined) | 13% (inactive) | –
9 | CCCN(CCC)CCc1ccc(OC)c(OCCc2ccccc2)c1 | -1% (inactive) | –
10 | CCN1C[C@]2(COC)CC[C@H](O)[C@@]34C5C[C@@H]6[C@@H](OC)C[C@@](OC(C)=O)(C5[C@@H]6OC(C)=O)[C@H]([C@H](OC)C23)[C@@H]14 (some centres undefined) | 8.04% (inactive) | –
11 | C[C@]12CC[C@H](O[C@@H]3O[C@H](CO)[C@@H](O)[C@H](O)[C@H]3O)CC1=CC[C@@H]1C2CC[C@]2(C)[C@@H](C3=CC(=O)OC3)CC[C@]12O (some centres undefined) | 0.763% (inactive) | –
12 | O=C(O)c1ccnc2cc(C(OCCN3CCCCC3)c3ccccc3Cl)[nH]c12 (centres undefined) | -17% (inactive) | –
13 | C[C@]12CC[C@H](O)C[C@H]1CC[C@@H]1[C@@H]2[C@H](O)C(=O)[C@]2(C)[C@@H](c3ccc(=O)oc3)CC[C@]12O | – | 0.19 µM (active)
14 | CC[C@@H](C)[C@@H]1NC(=O)[C@@H]2CCCN2C(=O)[C@@H](CC(O)CCl)OC(=O)CCNC(=O)[C@H](C)N(C)C(=O)[C@H](C(C)C)N(C)C1=O (some centres undefined) (cyclo([NMeA][βAla][X5]P[aIle][NMeV])) | -10.7% (inactive) | –
15 | C[C@]12CC[C@H](O[C@@H]3O[C@H](CO)[C@@H](O)[C@H](O)[C@H]3O)CC1CC[C@@H]1C2CC[C@]2(C)[C@@H](C3=CC(=O)OC3)CC[C@]12O (some centres undefined) | – | 11.7 µM (active)
16 | CC1=CC2/C=C(\C)CCC(O)C(O)/C=C/C(=O)C23C(=O)NC(CC(C)C)C3C1C (centres undefined) | – | 13.1 µM (active)
17 | CC[C@@]1(O)C(=O)OCc2c1cc1n(c2=O)Cc2cc3c(OC)cccc3nc2-1 | – | 6.59 µM (active)
18 | C[C@]12CC[C@H](O)CC1=CC[C@@H]1C2CC[C@]2(C)[C@@H](C3=CC(=O)OC3)CC[C@]12O (some centres undefined) | 2.29% (inactive) | –
19 | CCC(C)(C#N)O[C@@H]1O[C@H](CO)[C@@H](O)[C@H](O)[C@H]1O (some centres undefined) | 16.8% (inactive) | –
20 | CC(C)(C)NC[C@H](O)c1ccc(O)cc1Cl | -6.33% (inactive) | –

Row | SMILES | activation | Potency
21 | C[C@@]12C[C@@H](c3ccoc3)OC(=O)C1CC[C@]1(C)[C@H]2[C@H]2C=C[C@]1(O)C(=O)O2 (some centres undefined) | -2.29% (inactive) | –
22 | COC1C(O)C(C)OC(OC2C(CO)O[C@@H](O[C@@H]3CC4CCC5C(CC[C@]6(C)[C@@H](C7=CC(=O)OC7)CC[C@]56O)[C@@]4(C)[C@H](O)C3)C(O)C2O)C1O (some centres undefined) | – | 5 µM (active)
23 | Cc1ccccc1C1=CCN(C)CC1 | 1.67% (inactive) | –
24 | CN1CCC2=C(C1)c1ccccc1Cc1ccccc12 | 16.2% (inactive) | –
25 | C[C@H]1O[C@@H](n2cnc3c(N)ncnc32)C[C@@H]1O | 15% (inactive) | –
26 | Oc1ccc2c3c1O[C@H]1[C@H](N(CCCl)CCCl)CC[C@@]4(O)[C@@H](C2)N(CC2CC2)CC[C@]314 | -14.3% (inactive) | –
27 | COC[C@]12CN(C)C3C4[C@H](OC)[C@H]1C3(C(OC)C[C@H]2O)[C@H]1C[C@@]2(O)[C@H](OC(=O)c3ccccc3)[C@@H]1[C@]4(O)[C@@H](O)[C@@H]2OC (some centres undefined) | -0.333% (inactive) | –
28 | CC(=O)O[C@H]1CN2CCC1CC2 | 5% (inactive) | –
29 | CN1C[C@@H]2CN(c3ccc(-c4ccccc4)nn3)C[C@@H]2C1 | 14.3% (inactive) | –
30 | CCC1=CC2CN3CCc4c([nH]c5ccccc45)[C@@](C(=O)OC)(C2)[C@@H]13 | 6.11% (inactive) | –
31 | CCN1C[C@]2(COC)[C@H](O)C[C@H](OC)[C@]34[C@@H]5C[C@]6(O)[C@H](OC(=O)c7ccccc7)[C@@H]5[C@@](O)([C@H]([C@H](OC)[C@H]23)[C@@H]14)[C@@H](O)[C@@H]6OC | 10.3% (inactive) | –
32 | C/C=C(\C)C(O)C(C)/C=C(C)/C=C/C/C(C)=C/Cc1nc(OC)c(OC)c(O[C@@H]2O[C@@H](C)[C@H](O)[C@@H](O)[C@H]2O)c1C (some centres undefined) | -19.1% (inactive) | –
33 | C=C1[C@@H]2CC[C@@]3(C)[C@H](c4ccoc4)OC(=O)C[C@]13O[C@H]1CC(=O)C(C)(C)[C@H](C(OC(C)=O)C(=O)OC)[C@]12C (some centres undefined) | -8.4% (inactive) | –
34 | CCC(C)C1NC(=O)C2CCCN2C(=O)C(CC(C)C)OC(=O)CCNC(=O)C(C)N(C)C(=O)C(C(C)C)N(C)C1=O (centres undefined) (cyclo([ξLac(3-iPr)]PI[NMeV][NMeA][βAla]); configuration not given here) | -7.14% (inactive) | –
35 | COC1=CC(=O)O[C@@H](CCc2ccccc2)C1 | -13.4% (inactive) | –
36 | CC[C@H]1C[C@@H]2CC[C@@H](O2)[C@@H](C)C(=O)O[C@H](CC)C[C@H]2CC[C@H](O2)[C@H](C)C(=O)O[C@@H](C)C[C@@H]2CC[C@@H](O2)[C@@H](C)C(=O)O[C@H](CC)C[C@H]2CC[C@H](O2)[C@H](C)C(=O)O1 | -0.893% (inactive) | –
37 | CC[C@H]1CN2CC[C@H]1C[C@H]2[C@H](O)c1ccnc2ccc(OC)cc12 | 7.14% (inactive) | –
38 | C[C@H]1CCC[C@H](O)CCC/C=C/c2cc(O)cc(O)c2C(=O)O1 | -13% (inactive) | –
39 | C=C[C@H]1[C@H](O[C@@H]2O[C@H](CO)[C@@H](O)[C@H](O)[C@H]2O)OC=C2C(=O)OCC[C@H]21 | 6.11% (inactive) | –
